A selection: hits, their analogues and other compounds. The true share with any hit is near 14%.
Giardia FBPA inh = inhibitors of Giardia lamblia fructose-1,6-bisphosphate aldolase; A8B2U2; 290,000 tested, 0.71% active; purified Giardia FBPA; Potency, µM (series often up to 59.6 µM), for the others: at the highest dose activity, negative = inhibition, actives largely listed as inhibitors; AID 2451; also: potency is read from the fitted curve at half-maximal effect; nearly all actives have a fitted effect of over 55% in size
Target sequence (A8B2U2 whole entry, looked up): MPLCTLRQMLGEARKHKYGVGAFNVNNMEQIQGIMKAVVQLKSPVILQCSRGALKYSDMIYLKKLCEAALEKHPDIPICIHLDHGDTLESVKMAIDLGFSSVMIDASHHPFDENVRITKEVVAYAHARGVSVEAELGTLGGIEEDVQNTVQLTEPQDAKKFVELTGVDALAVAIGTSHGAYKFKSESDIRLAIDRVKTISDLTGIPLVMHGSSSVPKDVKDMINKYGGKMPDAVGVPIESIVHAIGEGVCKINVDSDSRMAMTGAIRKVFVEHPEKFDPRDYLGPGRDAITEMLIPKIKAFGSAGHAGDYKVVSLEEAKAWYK
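Giardia FBPA (40 nM reagent) was preincubated 10 min at RT with compound (up to 57.5 uM final), then substrate plus GAPDH/TPI/NAD/arsenate coupling system with diaphorase/resazurin was added; resorufin fluorescence (525/598 nm) was read after 20 min.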
Pf growth 96h = inhibits malaria parasite growth, 96 h | P. falciparum luciferase reporter growth, 96 h | Potency, µM (titrated, usually from 28.7 µM), for the others: at the highest dose activity change, negative = inhibition, actives largely listed as inhibitors | 320,000 tested, 6.9% active; also: potency is read from the fitted curve at half-maximal effect
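Readout is luminescence from an integrated firefly luciferase in P. falciparum. Red cells, 2% hematocrit and 0.05% parasitemia final, were cultured with compound through two parasite generations (96 hours) at 37 C, 5% CO2.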
HCMV antiviral = human cytomegalovirus inhibition; activity change, negative = inhibition, % at 57.5 µM; 410,000 tested, 4.5% active; HFF cells, HCMV-luciferase reporter, 72 h; hits give low values; AID 1259415; in the data active = activity change below about -60%; inconclusive = no clear call, values can overlap the other calls; inactive = above about -39%
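Luciferase read-out from HCMV-luciferase-infected HFFs (MOI 1 PFU/cell) 72 h post infection at 37C; compounds added after 16 h cell attachment; activity normalized between buffer-only basal and Salinomycin (10uM) inhibitor controls.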
Pf growth 48h = P. falciparum growth inhibition at 48 hours (one generation); P. falciparum luciferase growth in erythrocytes, 48 h; Potency, µM (doses to about 28.7 µM), for the others: top-dose activity change, negative = inhibition, usual class: inhibitors; 310,000 tested, 5.9% active; AID 504832; also: potency is read from the fitted curve at half-maximal effect
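Parasite viability was followed by luminescence of a genomically integrated firefly luciferase. Cultures held 0.1% parasitemia at 2% hematocrit (final), incubated under 5% CO2 at 37 C.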
Sm TGR inh = S. mansoni TGR enzyme inhibition | AID 485364 | purified TGR, DTNB reduction, TNB absorbance 405 nm | Potency, µM (series often up to 114 µM), without a hit: at the top dose activity change, negative = inhibition, hits mostly inhibitors | Q962Y6 | 360,000 tested, 3% active; also: potency is read from the fitted curve at half-maximal effect; nearly all actives have a fitted effect of over 60% in size
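Kinetic colorimetric format: TGR-catalysed, NADPH-driven DTNB reduction monitored via TNB absorbance. Enzyme dispensed at 20 nM; compound exposure 15 min at room temperature before reaction start.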
An asterisk follows results filed as active; ? = inconclusive; . = not tested or not shown; ! = not active in a repeat; [ ] = remark or other dose. Unless noted, calls follow the shape of the dose curve; as a rule, active = well fitted curve in the direction sought with a large enough effect; inconclusive = small, poorly fitted or top-dose-only effect, or another doubt; inactive = no such curve, though single readings can be large; an effect the other way counts as inactive or inconclusive. % is scaled to controls: 0 for no effect and ±100 for the full control effect.

SMILES | Giardia FBPA inh | Pf growth 96h | HCMV antiviral | Pf growth 48h | Sm TGR inh
Cc1noc(/C=C/c2ccco2)c1S(=O)(=O)N1CCC(C(=O)NCc2ccco2)CC1 | 0% | . | -73* | 13µM* | ?
C=CCOC(=O)C1=C(C)NC(=S)C(C#N)(CC=C)C1c1ccccc1Cl (centres undefined) | -11% | 1.5µM* | -20 | 1.5µM* | -1%
COCCN(C(=O)CSc1n[nH]c(-c2ccccc2)n1)c1c(N)n(CC(C)C)c(=O)[nH]c1=O | . | 1% | -14 | 3% | 1%
CC12CCC(C(=O)Nc3c(Cl)cccc3Cl)(C(Br)C1=O)C2(C)C (centres undefined) | 14% | ? | -2 | -1% | 1%
COc1ccc(S(=O)(=O)/N=C2/NC(=O)/C(=C/c3ccco3)S2)cc1 | 10% | 32% | 14 | -8% | ?
CC(=O)C1=C(c2ccccc2)NC(=O)NC1c1ccc(O)c(Cl)c1 (centres undefined) | 0% | ? | -22 | 7% | 0%
CO[C@@H]1COC(=O)CC=C[C@@H](C)[C@@H]2C=C[C@H](O)[C@@H](COC(=O)[C@H](C)NC(=O)CC=C[C@H]1C)O2 | 0%[12.9 µM] | . | . | . | .
CN(C)CC1CCCCC1OC(=O)c1ccc(Br)cc1 (centres undefined) | -5% | 13% | 47 | -16% | 1%
Cc1ccc(C2CC(=O)C=C(Nc3ccc(Cl)cc3)C2)cc1 (centres undefined) | 0% | 32% | -23 | 15µM* | -4%
Cc1ccc(NCc2cccn2-c2nnc(N3CCC(C(=O)NCc4ccc(OC(C)C)cc4)CC3)s2)cc1 | . | . | -80* | . | -9%
Cn1cc(CCNC(=O)N2CCOC2=O)c2ccccc21 | . | . | 18 | . | .
CCOC(=O)C1=C(C)N=c2s/c(=C/c3ccc(OCC(=O)O)cc3)c(=O)n2C1c1ccc(SC)cc1 (centres undefined) | 19% | ? | . | 5.2µM* | -1%
CCOc1cc(CN2CCCC(N3CCc4ccccc4C3)C2)ccc1O (centres undefined) | -9% | 414% | 3 | ? | ?
CCN1C=C(C(=O)OC)C(c2cccc(C)c2)C(C(=O)OC)=C1 | 13% | 12µM* | -22 | . | -21%[11.4 µM]
CC1=C(C(=O)Nc2ccccc2)C(c2ccncc2)C(C#N)=C(SCC(=O)NC(C)C)N1 (centres undefined) | 1% | 33% | -39 | 10µM* | -4%
Cn1nc(C(F)(F)F)c(/C=N/OC(=O)c2ccccc2)c1Sc1ccc(Cl)cc1 | -6% | . | -63* | ? | 0%
COc1ccc(-n2c(-c3ccc(Br)cc3)c[n+]3c2CCCCC3)cc1 | 12% | 0.59µM* | -87* | 1µM* | -10%
COc1ccc(CC(NC(C)=O)C(=O)NC2CCN(S(=O)(=O)c3cccc4ccccc34)CC2)cc1OC (centres undefined) | -3% | 13µM* | 12 | . | ?
COc1ccc(C2CC(c3c(-c4ccccc4)c4cc(Cl)ccc4[nH]c3=O)=NN2S(C)(=O)=O)cc1 (centres undefined) | 3% | . | -39 | ? | -7%
CC(=O)c1ccc2c(c1)CC(C)C(=O)N2C (centres undefined) | 1% | -14% | 7 | 22% | 3%
Cc1ccc(-n2nc(C)c3c(C)c(CCC(=O)NCCCOC(C)C)c(C)nc32)cc1 | -4% | -1% | ? | ? | 3%
S=C(Nc1cccc(Cl)c1)Nc1ccccc1Oc1ccccc1 | -6% | 12µM* | -33 | 21% | 7%
O=C(NCCc1ccncc1)[C@@H]1[C@@H](CO)[C@@H]2Cn3c(cccc3=O)[C@H]1N2Cc1ccccc1F | . | . | 24 | . | .
Cc1ccc(-c2nc(N(C)C3CCN(C)CC3)c3ccccc3n2)cc1 | 2% | 6.6µM* | 44 | . | 3%
CCN(CC)Cc1c(C(=O)N2CCc3ccccc3C2)nc2ccc(Cl)cn12 | -1% | ? | 4 | 0% | -30%
SMILES | Giardia FBPA inh | Pf growth 96h | HCMV antiviral | Pf growth 48h | Sm TGR inh
COc1ccc(Nc2c3c(nc4ccccc24)CCC3)cc1 | -2% | -28% | -94* | ? | 16%
NS(=O)(=O)c1ccc(N2N=C(c3ccccc3)CC2c2ccccc2)cc1 (centres undefined) | -9% | 9.3µM* | 2 | -24% | -9%
CCC(OC(=O)CN1C(=O)C(=O)c2ccccc21)C(=O)Nc1ccccc1OC (centres undefined) | -11% | ? | -63* | 0% | 2%
C/C(CC(=O)N1CCCC1)=N\NC(=O)c1cc2ccccc2cc1O | 13µM* | -24% | ? | ? | ?
C=C[C@@H]1c2cc(C)ccc2N(S(=O)(=O)c2ccc(C)cc2)[C@H](c2ccccc2)C1(C#N)C#N | . | ? | -25 | ? | -10%
Cc1ccc(OC(=O)C2CSC3(C)CCC(=O)N23)c(Br)c1 (centres undefined) | . | 5.9µM* | 14 | 23% | -15%
